Data published in PubChem BioAssay AID615 (Sanford-Burnham Center for Chemical Genomics, 2007).
Hit rate of the full screen: of about 21,000 compounds, fewer than 10 were called active.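 How the source made its calls: active means inhibition above 50% at the 20 µM single-dose screen; inactive means the rest.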 These entries were drawn from the full list.

biological target: Alkaline phosphatase, tissue-nonspecific isozyme (Homo sapiens) (UniProt P05186); assay: blockers of alkaline phosphatase TNAP catalysis – biochemical, colorimetric, p-nitrophenol readout, primary screen (AID 615); conditions: purified TNAP, pNPP hydrolysis, absorbance 405 nm; at 20 µM; hits give high values;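 further: 0% = DMSO only wells and 100% = 1 mM levamisole wells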
Sequence (P05186 whole entry, looked up): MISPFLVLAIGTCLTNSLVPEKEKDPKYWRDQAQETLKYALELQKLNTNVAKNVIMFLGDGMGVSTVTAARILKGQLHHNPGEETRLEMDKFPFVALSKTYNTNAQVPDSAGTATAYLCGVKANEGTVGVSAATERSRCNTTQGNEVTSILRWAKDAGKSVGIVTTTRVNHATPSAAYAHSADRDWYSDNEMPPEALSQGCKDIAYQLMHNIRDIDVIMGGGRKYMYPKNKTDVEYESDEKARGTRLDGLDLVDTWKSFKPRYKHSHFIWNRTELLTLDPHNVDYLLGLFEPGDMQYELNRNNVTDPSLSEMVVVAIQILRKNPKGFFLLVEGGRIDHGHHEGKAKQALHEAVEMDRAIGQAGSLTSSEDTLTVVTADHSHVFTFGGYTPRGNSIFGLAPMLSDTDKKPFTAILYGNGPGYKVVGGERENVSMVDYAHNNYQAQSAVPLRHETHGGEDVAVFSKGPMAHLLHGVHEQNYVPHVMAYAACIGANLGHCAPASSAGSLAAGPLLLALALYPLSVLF

inhibition, inactive:
COc1ccc(N2CCN(C(c3cc4ccc(C)cc4[nH]c3=O)c3nnnn3C3CCCC3)CC2)cc1 (configuration not stated) 14.6%
CCOC(=O)c1c(NC(=O)c2ccc(Br)o2)sc2c1CCCC2 1%
Cc1cc(=O)[nH]c(SCC(N)=O)c1C#N -1.7%
O=C(c1ccc2c(c1)C(=O)N(c1ccc(Cl)cc1)C2=O)N1CCN(c2ccccn2)CC1 5.1%
CCOc1ccc2nc(NC(=O)CSc3nc4c(c(=O)n(C)c(=O)n4C)n3CC)sc2c1 4.9%
CN(C)CCNC(=O)C(C(=O)c1ccccc1)n1ccccc1=O (configuration not stated) 1.2%
CCc1c(C)sc(NC(=O)OC)c1C(=O)N1CCOCC1 4.1%
O=C(O)CN1C(=O)CC(Cc2ccccc2)C1=O (configuration not stated) 4.8%
CCNC(=O)N1CCNC(=O)C1CC(=O)Nc1ccc(C(=O)OCC)cc1 (configuration not stated) 4.4%
CCOC(=O)c1[nH]c2ccccc2c1N=C(C)N(CC)CC -0.8%
Cc1nn(Cc2ccccc2)c(Cl)c1C(=O)OC1CCOC1=O (configuration not stated) 3.6%
CCC1C(C#N)=C(SC)NC2=C1C(=O)CC(C)(C)C2 (configuration not stated) -2.9%
COc1ccc(CC(=O)n2nc(-c3cccnc3)nc2N)cc1 6.9%
Cc1cccc(OCc2nnc(SCC(=O)N3CCN(C(=O)c4ccco4)CC3)n2C)c1C 0.2%
c1csc(CN2CCN(Cc3cccs3)C2c2cccs2)c1 5.5%
CCN1C(=O)/C(=C\N2CCN(c3cccc(Cl)c3)CC2)SC1=S 6.1%
COC(=O)[C@H](CCSC)NC(=O)Nc1ccc(OC)cc1 4.9%
C#CCN1CC(C)/C(=N/O)CC1C (configuration not stated) 2.4%
CC(C)OC(=O)C(C#N)c1nc2ccccc2nc1N1CCN(Cc2ccc3c(c2)OCO3)CC1 (configuration not stated) 0%
O=C(Nc1ncccn1)c1cccs1 3.3%
CCCCCN(C(=O)NC(=O)Nc1ccccc1C)S(C)(=O)=O 0.7%
Cc1ccc(C(=O)Nc2nnc(-c3ccncc3)s2)o1 -1.1%
O=C(c1cccs1)N1CCCC(c2nc(-c3ccc(F)cc3)no2)C1 (configuration not stated) 2.9%
CCCc1cc(=O)oc2c(C)c(O)c(CN3CCCCC3)cc12 0.2%
COc1ccc2c3c(c(=O)oc2c1OCC(=O)C(C)(C)C)CCCC3 3.6%
CCOC(=O)CSc1nnc(CNc2nc(-c3ccccc3)cs2)n1C 5.4%
CCc1cc2c(=O)c(-c3ccon3)c(N)oc2cc1OC 5.4%
Cc1ccnc(SCCn2c(Br)nc3c2c(=O)[nH]c(=O)n3C)n1 3%
O=C(Nc1cnn(Cc2ccc(Cl)cc2)c1)C1CCCC1 9.7%
COc1cc(OC)cc(C(=O)NCCSCc2ccco2)c1 5.2%
CC1(N2CCOCC2)CC2(O)C(=[N+]1[O-])CCc1nonc12 (configuration not stated) 9.3%
CC1CN(C2CCN(C(=O)COc3ccccc3)CC2)CC(C)O1 (configuration not stated) -2.1%
CC(C)c1nnc(NC(=O)C2CCCN2S(=O)(=O)c2ccc(Cl)cc2)s1 (configuration not stated) 3.8%
O=C(CSc1nnc(Cc2ccccc2)n1-c1ccccc1)N1CCOCC1 0.4%
Cc1cccc(NC(=O)CSc2nnc(CCCCCNC(=O)OC(C)(C)C)o2)c1C -8.7%
COC(=O)c1ccc(NC(=O)CSc2nnc(-c3ccncc3)n2C)cc1 1.1%
O=C(O)C1CCCN1S(=O)(=O)c1ccc2c(c1)CCC2 (configuration not stated) 0.7%
